Values joined by “and” are separate entries in the source; they are usually repeats but may differ in a detail not shown here. Equal values may be shown once. The campaign covered roughly 5,500 compounds. About 2,000 (36%) were called active. Inconclusive results (about 18%) are left out. No stated cut-off is given here; in the data, active means normalized growth mostly below about 0.91 (no sharp cut-off); inconclusive means no clear call, values can overlap the other calls; inactive means mostly above about 0.92. The list shows a part of the results.
Experiment: chemical genetic growth profiling, strain panel (AID 1159580);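 further: tested at 20 µM; growth read once vehicle control cultures reached saturation at 30 °C; 1 = growth at the plate median or of vehicle wells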
Conditions: S. cerevisiae deletion strains, growth OD

Measured: normalized growth

CCCCCCc1ccc(O)cc1O
active: locus YAL013W, strain DEP1, stronger effect = lower value 0.677 | locus YAL026C, strain drs2, stronger effect = lower value 0.747 | locus YBR009C, strain hhf1, stronger effect = lower value 0.788 | locus YBR023C, strain chs3, stronger effect = lower value 0.89 | locus YBR231C, strain swc5, stronger effect = lower value 0.865 | locus YCL011C, strain gbp2, stronger effect = lower value 0.896 | locus YCL016C, strain dcc1, stronger effect = lower value 0.912 | locus YCL029C, strain bik1, stronger effect = lower value 0.877 | locus YCL061C, strain MRC1, stronger effect = lower value 0.906 | locus YDL192W, strain arf1, stronger effect = lower value 0.798 | locus YDR101C, strain arx1, stronger effect = lower value 0.84 | locus YDR137W, strain rgp1, stronger effect = lower value 0.608 | locus YDR159W, strain sac3, stronger effect = lower value 0.525 | locus YDR318W, strain mcm21, stronger effect = lower value 0.794 | locus YDR388W, stronger effect = lower value 0.868 | locus YDR392W, strain spt3, stronger effect = lower value 0.283 | locus YDR502C, strain sam2, stronger effect = lower value 0.814 | locus YEL003W, strain gim4, stronger effect = lower value 0.911 | locus YER155C, strain BEM2 (second series), stronger effect = lower value 0.642 | locus YER155C, strain BEM2, stronger effect = lower value 0.875 | locus YGL078C, strain dbp3, stronger effect = lower value 0.885 | locus YGL086W, strain mad1, stronger effect = lower value 0.783 | locus YGL173C, strain kem1, stronger effect = lower value 0.883 | locus YGL248W, strain PDE1, stronger effect = lower value 0.868 | locus YGL253W, strain hxk2, stronger effect = lower value 0.893 | locus YGR135W, strain pre9, stronger effect = lower value 0.85 | locus YGR252W, strain gcn5, stronger effect = lower value 0.752 | locus YHR013C, strain ard1, stronger effect = lower value 0.822 | locus YHR030C, strain SLT2, stronger effect = lower value 0.804 | locus YHR079C, strain IRE1 (second series), stronger effect = lower value 0.832 | locus YHR142W, strain chs7, stronger effect = lower value 0.838 | locus YHR200W, strain rpn10, stronger effect = lower value 0.903 | locus YIL125W, strain kgd1, stronger effect = lower value 0.88 | locus YIR030C, strain dcg1, stronger effect = lower value 0.917 | locus YJL095W, strain BCK1 (second series), stronger effect = lower value 0.887 | locus YJL095W, strain BCK1, stronger effect = lower value 0.737 and 0.818 | locus YJL129C, strain trk1, stronger effect = lower value 0.85 | locus YJL164C, strain tpk1, stronger effect = lower value 0.841 | locus YJL166W, strain qcr8, stronger effect = lower value 0.85
inactive: locus YAL021C, strain ccr4, stronger effect = lower value 0.955 | locus YAL030W, strain snc1, stronger effect = lower value 0.961 | locus YBL061C, strain skt5, stronger effect = lower value 0.927 | locus YBR021W, strain FUR4, stronger effect = lower value 0.977 | locus YBR171W, strain sec66, stronger effect = lower value 0.973 | locus YBR229C, strain ROT2, stronger effect = lower value 0.967 | locus YBR279W, strain paf1, stronger effect = lower value 0.968 | locus YCL069W, strain vba3, stronger effect = lower value 0.972 | locus YCR088W, strain abp1, stronger effect = lower value 0.939 | locus YDL005C, strain med2, stronger effect = lower value 0.988 | locus YDL035C, strain GPR1, stronger effect = lower value 0.872 | locus YDL040C, strain nat1, stronger effect = lower value 0.973 | locus YDL074C, strain BRE1, stronger effect = lower value 0.786 | locus YDL101C, strain DUN1, stronger effect = lower value 0.95 | locus YDL185W, strain tfp1, stronger effect = lower value 0.956 | locus YDR001C, strain nth1, stronger effect = lower value 0.975 | locus YDR069C, strain doa4, stronger effect = lower value 0.939 | locus YDR150W, strain NUM1, stronger effect = lower value 0.942 | locus YDR162C, strain NBP2, stronger effect = lower value 0.884 | locus YDR195W, strain ref2 1.12 | locus YDR297W, strain sur2, stronger effect = lower value 0.948 | locus YDR334W, strain swr1, stronger effect = lower value 0.988 | locus YDR335W, strain msn5, stronger effect = lower value 0.96 | locus YEL037C, strain rad23, stronger effect = lower value 0.976 | locus YEL061C, strain CIN8 (second series), stronger effect = lower value 0.983 | locus YEL061C, strain CIN8, stronger effect = lower value 0.943 | locus YER015W, strain faa2, stronger effect = lower value 0.978 | locus YER016W, strain bim1, stronger effect = lower value 1.05 | locus YER110C, stronger effect = lower value 0.987 | locus YER111C, strain swi4, stronger effect = lower value 0.976 | locus YER167W, strain BCK2, stronger effect = lower value 0.923 | locus YFR010W, strain ubp6, stronger effect = lower value 0.971 | locus YGL167C, strain pmr1, stronger effect = lower value 0.981 | locus YGL227W, strain vid30, stronger effect = lower value 0.977 | locus YGL240W, strain doc1, stronger effect = lower value 0.899 | locus YGR078C, strain PAC10, stronger effect = lower value 0.882 | locus YHR027C, strain rpn1, stronger effect = lower value 0.966 | locus YHR079C, strain IRE1, stronger effect = lower value 0.862 | locus YHR094C, strain hxt1, stronger effect = lower value 0.964 | locus YHR129C, strain ARP1, stronger effect = lower value 0.949 | locus YIL066C, strain RNR3, stronger effect = lower value 0.967 | locus YIL073C, strain SPO22, stronger effect = lower value 0.811 | locus YJL092W, strain hpr5, stronger effect = lower value 0.943 | locus YJL115W, strain asf1, stronger effect = lower value 0.993 | locus YJL134W, strain LCB3, stronger effect = lower value 0.96 | locus YJL154C, strain vps35, stronger effect = lower value 0.993 | locus YJL168C, strain set2, stronger effect = lower value 0.947 | locus YJL187C, strain SWE1 (second series), stronger effect = lower value 0.931

— PubChem BioAssay AID1159580 (chemical genetic matrix, 2015)
